Data published in PubChem BioAssay (NCI).
Compounds without any hit were thinned out: in the full panel of roughly 79,000, 15% have a hit. Values without a mark were called inactive. The source made the active and inactive calls. No stated cut-off is given here; in the data, active means growth inhibition above about 70%; inactive means the rest.

assay: NCI Yeast Anticancer Drug Screen. Data for the sgs1 mgt1 strain (AID 161);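 further: 0% = growth of cultures given vehicle only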; conditions: S. cerevisiae sgs1 mgt1 strain, at 50.0 µM (retest, dose inferred, filed as 5.0), stronger effect = higher value
Outline: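 Yeast cells carrying a defined DNA-repair defect were exposed to test compounds. Growth inhibition was measured relative to vehicle-treated controls.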

Compound	growth inhibition
O=[N+]([O-])c1ccc(N2N=NC(CN3CCOCC3)C2N2CCOCC2)cc1 (stereo not drawn)	56%
FC(F)(F)c1ccccc1NC(=S)SCc1ccco1	45%
O=C(c1ccc(Cl)cc1)C1N=NCC1c1ccccc1 (stereo not drawn)	50%
COc1cc(C2c3cc4c(cc3[C@@H](OCCN)[C@H]3COC(=O)C23)OCO4)cc(OC)c1O (stereo partly drawn)	63%
CC(C)(C)c1cc2c(c(C(C)(C)C)c1O)CC(=O)O2	77% (active)
CCCCCCCCCCCCCCCCCCSSCCCCCCCCCCCCCCCCCC	-3%
c1ccc2c(c1)OCC(CNCCNCC1COc3ccccc3O1)O2 (stereo not drawn)	86% (active)
CC(=O)C(C(C)=O)C1C=CC=CC=C1	90% (active)
c1ccc2c(c1)ccc1c[n+]3c4ccccc4ccc3n12	82% (active)
CC(=O)C(=C(I)I)c1ccccc1	93% (active)
O=C1c2ccccc2CN1Cc1ccc(Cl)c(Cl)c1	96% (active)
CC1CC(N)=NC1C(=O)NCCC#N (stereo not drawn)	17%
CC(=O)CC(C)=NCCN=C(C)CC(C)=O.[Pd]	96% (active)
CCOc1ccccc1NC1=C(Cl)C(=O)c2ccccc2C1=O	98% (active)
CCN1C2=NCCN2S(=O)(=O)c2ccccc21	14%
O=C(Cc1nc2ccccc2s1)C(=O)Nc1ccc(Cl)cc1	0%
O=C(CCn1[nH]c(=O)c(Cl)c(Cl)c1=O)NNc1ccc([N+](=O)[O-])cc1[N+](=O)[O-]	18%
COc1cccc(C2c3cc4c(cc3OC(NNc3ccccc3)C2C)OCO4)c1OC (stereo not drawn)	86% (active)
